The results in this text go back to PubChem BioAssay.

The target of experiment [1] is 6-phosphogluconate dehydrogenase, decarboxylating (Homo sapiens) (UniProt P52209). The experiment is described as follows: 6PGD enzyme inhibitors, primary screen, biochemical, human, recombinant enzyme, NADPH absorbance (AID 1159550;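 active means at least 20% inhibition of 6-phosphogluconate dehydrogenase activity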). To be noted: recombinant 6PGD, NADPH absorbance 341 nm; at 10 µM; stronger effect = higher value.
6-phosphogluconate dehydrogenase, decarboxylating (Homo sapiens), sequence (P52209 whole entry, looked up): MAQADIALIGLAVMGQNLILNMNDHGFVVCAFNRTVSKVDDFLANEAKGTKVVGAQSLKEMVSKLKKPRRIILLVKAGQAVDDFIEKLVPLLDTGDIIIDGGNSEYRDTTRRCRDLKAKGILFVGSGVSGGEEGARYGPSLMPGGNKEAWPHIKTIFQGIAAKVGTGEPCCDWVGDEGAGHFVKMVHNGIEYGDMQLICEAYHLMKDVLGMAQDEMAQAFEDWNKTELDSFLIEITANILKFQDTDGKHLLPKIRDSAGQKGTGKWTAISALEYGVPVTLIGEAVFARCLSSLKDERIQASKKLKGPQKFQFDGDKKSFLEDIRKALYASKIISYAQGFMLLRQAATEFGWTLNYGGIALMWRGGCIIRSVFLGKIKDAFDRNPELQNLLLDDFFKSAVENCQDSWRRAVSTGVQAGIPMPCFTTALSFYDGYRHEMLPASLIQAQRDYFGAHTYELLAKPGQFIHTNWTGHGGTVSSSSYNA
A short description of experiment [2]: sensitizers of A549 cells to miR-34 induction, primary screen, imaging, A549 dox-inducible miR-34, nuclei and caspase counts (AID 1347080). To be noted: A549 miR-34 inducible, Hoechst nuclei count, 48 h.
The nature of experiment [3]: viability rescue of complex I mutant cybrids, primary screen, cell-based, galactose medium, ATP luminescence (AID 1645843;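 active means z-score of at least 1.8 in each of two replicates, scored against plate mean and spread of sample wells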;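 further: positive z means more ATP and so rescue of galactose-driven cybrid death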). To be noted: complex I mutant cybrid cells, 72 h, stronger effect = higher value.
The target of experiment [4] is Mitogen-activated protein kinase 7 (Homo sapiens) (UniProt Q13164). The experiment is described as follows: ERK5 transactivation activators in reporter cells, primary screen, cell-based, HTS (AID 1508626;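 active means luciferase signal above three times the same-plate solvent-only control wells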;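 further: luciferase driven by Gal4-ERK5 fusion binding five Gal4 sites before minimal TATA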). To be noted: HeLa Gal4-ERK5 transactivation, 18 h, at 5 µM, stronger effect = higher value.
Mitogen-activated protein kinase 7 (Homo sapiens), sequence (Q13164 whole entry, looked up, the tested form may be a part): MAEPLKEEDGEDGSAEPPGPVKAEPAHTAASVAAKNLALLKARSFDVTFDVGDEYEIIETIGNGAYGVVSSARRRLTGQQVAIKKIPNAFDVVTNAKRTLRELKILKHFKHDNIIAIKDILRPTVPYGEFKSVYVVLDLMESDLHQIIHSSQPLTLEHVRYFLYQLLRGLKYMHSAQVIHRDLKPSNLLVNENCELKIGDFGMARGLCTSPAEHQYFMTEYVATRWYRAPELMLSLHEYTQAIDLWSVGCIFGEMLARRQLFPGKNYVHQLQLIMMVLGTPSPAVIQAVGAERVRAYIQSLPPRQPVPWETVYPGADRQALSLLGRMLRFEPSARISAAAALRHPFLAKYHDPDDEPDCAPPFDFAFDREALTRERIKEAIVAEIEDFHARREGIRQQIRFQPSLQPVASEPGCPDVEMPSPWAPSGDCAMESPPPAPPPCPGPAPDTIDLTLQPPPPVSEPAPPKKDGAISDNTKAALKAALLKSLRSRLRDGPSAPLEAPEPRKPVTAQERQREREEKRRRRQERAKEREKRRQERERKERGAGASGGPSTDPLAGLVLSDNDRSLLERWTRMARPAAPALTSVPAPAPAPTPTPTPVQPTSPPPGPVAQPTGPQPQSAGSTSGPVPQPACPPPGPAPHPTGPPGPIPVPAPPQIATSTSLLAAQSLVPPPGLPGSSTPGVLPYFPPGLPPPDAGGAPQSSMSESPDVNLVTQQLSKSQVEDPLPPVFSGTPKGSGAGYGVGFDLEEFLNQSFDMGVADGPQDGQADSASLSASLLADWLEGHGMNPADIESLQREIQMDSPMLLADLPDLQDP
A short description of experiment [5]: liver-stage malaria parasite growth inhibition, primary screen, cell-based, HepG2, luciferase luminescence, HepG2 viability (AID 624349; in the data active means parasite load remaining mostly below about 12%, no sharp cut-off; inactive means mostly above about 10%;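 further: 100% = mean of DMSO negative control wells on the same plate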). To be noted: P. berghei liver stage in HepG2, luciferase luminescence, concentration not given here; parasite load remaining: stronger effect = lower value; viability: measured here: HepG2 viability without parasites.
A short description of experiment [6]: growth inhibition of DIPG glioma cells, dose response, cell-based, JHH-DIPG-1, MIPE4.0, CellTiter-Glo, qHTS (AID 1347062; cut-off not given, nearly all actives have AC50 up to about 27 µM;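 on AC50: cells exposed to compound for two days before readout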). To be noted: JHH-DIPG-1 viability, CellTiter-Glo ATP luminescence.
Experiment [7] can be described thus: survival rescue of mitochondrial mutant cells in low glucose, primary screen, MELAS cybrids, Rieske KO mouse fibroblasts, CellTiter-Glo (AID 1508586;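 active means mean z-score across replicates of 1.96 or higher in either the MELAS or the Rieske mutant cell line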;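 further: z relative to plate mean and SD of compound and empty wells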). In general terms: ATP-based viability assays read luminescence as a measure of living cells.
The target in experiment [8] is NAD(+) hydrolase SARM1 (Homo sapiens) (UniProt Q6SZW1). Kind of experiment: SARM1 TIR NADase inhibitors, cell lysate, NAD-Glo luminescence (AID 1508614;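 active means compound whose remaining NAD level is above about 45 nM, limit read from the data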). To be noted: SAM-TIR HEK293T lysate NADase, at 1 µM, stronger effect = higher value.
NAD(+) hydrolase SARM1 (Homo sapiens), sequence (Q6SZW1 whole entry, looked up): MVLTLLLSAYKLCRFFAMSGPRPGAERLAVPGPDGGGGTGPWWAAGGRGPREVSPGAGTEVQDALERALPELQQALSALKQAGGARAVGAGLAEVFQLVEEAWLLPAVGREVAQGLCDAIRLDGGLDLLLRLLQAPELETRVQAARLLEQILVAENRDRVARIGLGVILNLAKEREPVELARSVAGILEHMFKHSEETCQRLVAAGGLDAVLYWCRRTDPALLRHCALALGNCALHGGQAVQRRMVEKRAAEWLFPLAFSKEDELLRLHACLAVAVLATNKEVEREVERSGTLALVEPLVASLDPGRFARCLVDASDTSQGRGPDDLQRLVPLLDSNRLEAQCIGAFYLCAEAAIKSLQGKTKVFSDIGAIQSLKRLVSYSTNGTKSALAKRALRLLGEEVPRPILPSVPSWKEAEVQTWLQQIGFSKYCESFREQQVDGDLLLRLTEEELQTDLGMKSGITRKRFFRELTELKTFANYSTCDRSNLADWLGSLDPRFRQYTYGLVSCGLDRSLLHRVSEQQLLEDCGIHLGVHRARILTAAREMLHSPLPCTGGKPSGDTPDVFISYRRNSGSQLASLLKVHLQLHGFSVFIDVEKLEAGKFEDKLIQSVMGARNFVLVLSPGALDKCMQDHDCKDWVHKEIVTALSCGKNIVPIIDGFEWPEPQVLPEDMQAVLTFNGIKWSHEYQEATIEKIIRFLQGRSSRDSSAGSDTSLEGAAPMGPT
A short description of experiment [9]: LFS_MB_P medulloblastoma growth inhibition, cell-based, chromothripsis tumors, cisplatin or BGB combos (AID 1671449; in the data active means inhibition above about 80%;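 further: cells exposed for 96 hours; 0% = vehicle DMSO and 100% = killing by high DMSO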). To be noted: LFS_MB_P medulloblastoma cells.
Experiment [10] in a line: HDN33 neuroblastoma growth inhibition, cell-based, chromothripsis tumors, cisplatin or BGB combos (AID 1671450; in the data active means inhibition above about 80%;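 further: cells exposed to compound for four days; 0% = vehicle DMSO and 100% = cell killing by high DMSO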). To be noted: HDN33 neuroblastoma cells, stronger effect = higher value.
A short description of experiment [11]: ICB984 medulloblastoma cell growth inhibition, synergistic combos for chromothripsis tumors, cisplatin or BGB combos (AID 1671451; call rule not given here;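 further: cells exposed for 96 hours before readout; 0% = vehicle DMSO and 100% = killing by high DMSO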). To be noted: ICB984 medulloblastoma cells, drug combinations, stronger effect = higher value.
Experiment [12] is described as follows: HTB85 osteosarcoma cell growth inhibition, synergistic combos for chromothripsis tumors, BGB or cisplatin IC20 combos (AID 1671453; in the data active means inhibition above about 80%;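 further: cells exposed for 96 hours before readout; 0% = vehicle DMSO and 100% = high DMSO killing control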). To be noted: HTB85 osteosarcoma cells, drug combinations, stronger effect = higher value.
Setting [13] is: stronger effect = lower value, cell number ratio, induced over uninduced.
Where [14] appears, read: measured here: relative caspase fold change +Dox/-Dox.
The mark [15] stands for this setting: measured here: total cells with miR-34 induction, stronger effect = lower value.
[16] abbreviates: measured here: total cells without miR-34 induction.
Setting [17] is: MELAS cybrid survival, CellTiter-Glo 48 h, stronger effect = higher value.
Setting [18] is: Rieske KO mouse fibroblast survival, CellTiter-Glo 72 h.

SMILES strings stand for the structures. Values joined by “and” are separate entries in the source; they are usually repeats but may differ in a detail not shown here. Equal values may be shown once. Records with an inconclusive call do not appear. Active and inactive are the calls of the source.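 How the source made its calls, unless noted: active means compounds whose cell count with miR-34 switched on is under 0.7 times the count with it off; inactive means the rest.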

The term inhibition denotes the change of the read-out against control, counted positive when it falls. As for `O=C(O)Cc1nn(Cc2ccc(Br)cc2F)c(=O)c2ccccc12`, the inhibition in [1] is 11.5% (inactive). Also, the fold change in experiment [2] (setting [13]) is 0.972 (inactive); in [2] (setting [14]), 0.601. Besides, the cell count in [2] (setting [15]) is 8710; in experiment [2] (setting [16]), 8960. The z-score in [3] is 0.945 (inactive).

As to `O=C(/C=C/c1ccc(O)c(O)c1)O[C@H](Cc1ccc(O)c(O)c1)C(=O)O`, in [1], the inhibition was -3.01% (inactive). Moreover, the fold change in [2] (setting [13]) was 0.903 (inactive) and 0.98 (inactive); in [2] (setting [14]), 1.31 and 0.699. Moreover, the cell count in experiment [2] (setting [15]) was 5220 and 9720; in experiment [2] (setting [16]) it was 5780 and 9920. The luciferase signal in [4] was 44 AU (inactive). The z-score in experiment [3] was 0.02 (inactive).

For orientation: viability means a read-out of living cells in per cent, often relative to untreated cells. Turning to `N=c1ccn2c(n1)O[C@H]1[C@H](O)[C@@H](CO)O[C@H]12`, the parasite load remaining in [5] was 29.5% (inactive). Moreover, the viability in experiment [5] stood at 73.5%. In addition, the inhibition in experiment [1] was -4.99% (inactive); in experiment [9] (at 0.5 µM, stronger effect = higher value) it was -28.5% (inactive); in experiment [9] (measured here: combination with BGB IC20, at 0.005 µM), -22.6%; in experiment [9] (measured here: combination with BGB IC40, at 0.005 µM) it was -23.7%; in experiment [9] (measured here: combination with BGB IC40, at 0.05 µM), -32.2%; in [9] (measured here: combination with cisplatin, at 0.5 µM, stronger effect = higher value), -58.3%. In addition, the inhibition in experiment [9] (measured here: combination with cisplatin, at 5 µM, stronger effect = higher value) is 86.6%; in experiment [10] (BGB combo, at 5 µM) it was 85.1%; in experiment [10] (at 0.5 µM), 76.6% (inactive); in [10] (cisplatin combo, at 5 µM) it was 80.9%; in [10] (measured here: with BGB IC20 combination, at 0.5 µM), 82.4%; in experiment [10] (measured here: with cisplatin IC20 combination, at 0.5 µM) it was 69.1%. Moreover, the inhibition in [10] (single agent, at 5 µM) was 81.4%; in [11] (BGB IC20 combo, at 0.005 µM), -16.9%; in [11] (BGB IC40 combo, at 0.005 µM), -39.5%; in [11] (BGB IC40 combo, at 0.05 µM), -9.88%; in [11] (at 0.5 µM), -19.6% (inactive); in experiment [11] (cisplatin combo, at 0.05 µM) it was -12.9%. For the same compound, the inhibition in experiment [11] (cisplatin combo, at 0.5 µM) was -20.7%; in experiment [11] (cisplatin combo, at 5 µM), -55.6%; in [11] (measured here: 5 uM single agent, at 5 µM), -6.48%; in [12] (at 0.5 µM) it was 32.7% (inactive); in [12] (measured here: with BGB IC20, at 0.5 µM), 1.49%; in experiment [12] (measured here: with BGB IC20, at 5 µM), 23.6%. Moreover, the inhibition was determined as 44.8% in experiment [12] (measured here: with cisplatin IC20, at 0.5 µM); 50.9% in experiment [12] (measured here: with cisplatin IC20, at 5 µM); 64.3% in [12] (single agent, at 5 µM). The call in [6] was inactive. Further, the fold change in experiment [2] (setting [13]) was 1.14 (inactive); in [2] (setting [14]), 1. Besides, the cell count in experiment [2] (setting [15]) worked out at 3040; in experiment [2] (setting [16]) it was 2660. In addition, the z-score was -0.885 (inactive) in experiment [7] (setting [17]), -0.24 in [7] (setting [18]) and -1.8 (inactive) in [3]. The remaining NAD in experiment [8] was 10 nM (inactive). The luciferase signal in experiment [4] is 44 AU (inactive).

As for `O=C(O)c1cc(=O)c2ccc(Cl)cc2[nH]1`, the inhibition in [1] was 15.5% (inactive). The values for the fold change in experiment [2] (setting [13]) and in [2] (setting [14]) were 0.965 (inactive) and 1.21, respectively. Further, the cell count in experiment [2] (setting [15]) came to 8410; in [2] (setting [16]), 8710. Further, the z-score in experiment [3] is -0.2 (inactive).

In general, AC50 refers to the midpoint of the concentration-response curve, whichever way the signal moves. As for `C[C@@H]1[C@H](O)[C@@H](C)/C=C/C=C/C=C/C=C/C=C/C=C/C=C/[C@H](O[C@@H]2O[C@H](C)[C@@H](O)[C@H](N)[C@@H]2O)C[C@@H]2O[C@](O)(C[C@@H](O)C[C@@H](O)[C@H](O)CC[C@@H](O)C[C@@H](O)CC(=O)O[C@H]1C)C[C@H](O)[C@H]2C(=O)O`, the parasite load remaining in [5] is 70.3% (inactive). Moreover, the viability in experiment [5] amounted to 129%. For the same compound, the inhibition in experiment [1] was -10.9% (inactive). The AC50 in experiment [6] was 1.32 µM (active). The fold change in experiment [2] (setting [13]) was 0.894 (inactive); in experiment [2] (setting [14]), 1.05. Also, the cell count is 7670 in [2] (setting [15]) and 8570 in [2] (setting [16]). For the same compound, the z-score in experiment [7] (setting [17]) was -0.838 (inactive); in experiment [7] (setting [18]) it was -0.728. The remaining NAD in experiment [8] is 10 nM (inactive). Besides, the luciferase signal in experiment [4] was 92 AU (inactive).

For the compound `C=C1CC[C@@H]2[C@](C)(CO)[C@H](O)CC[C@@]2(C)[C@@H]1C/C=C1/C(=O)OC[C@H]1O`, in experiment [1], the inhibition is -4.69% (inactive). For the same compound, in experiment [4], the luciferase signal was 176 AU (active).
